PI4K2A block – qHTS for small molecular inhibitors of PI4K2A; AID 1346378, 2018; purified PI4K2A, ADP-Glo luminescence, 1 h; stronger effect = lower value; 420,000 tested, 0.13% active; Phosphatidylinositol 4-kinase type 2-alpha (Homo sapiens), Q9BTU6; activity change, negative = inhibition, % at 76.9 µM; in the data active = activity change below about -50%; inconclusive = mostly about -30% to -49%
Target sequence (Q9BTU6 whole entry, looked up): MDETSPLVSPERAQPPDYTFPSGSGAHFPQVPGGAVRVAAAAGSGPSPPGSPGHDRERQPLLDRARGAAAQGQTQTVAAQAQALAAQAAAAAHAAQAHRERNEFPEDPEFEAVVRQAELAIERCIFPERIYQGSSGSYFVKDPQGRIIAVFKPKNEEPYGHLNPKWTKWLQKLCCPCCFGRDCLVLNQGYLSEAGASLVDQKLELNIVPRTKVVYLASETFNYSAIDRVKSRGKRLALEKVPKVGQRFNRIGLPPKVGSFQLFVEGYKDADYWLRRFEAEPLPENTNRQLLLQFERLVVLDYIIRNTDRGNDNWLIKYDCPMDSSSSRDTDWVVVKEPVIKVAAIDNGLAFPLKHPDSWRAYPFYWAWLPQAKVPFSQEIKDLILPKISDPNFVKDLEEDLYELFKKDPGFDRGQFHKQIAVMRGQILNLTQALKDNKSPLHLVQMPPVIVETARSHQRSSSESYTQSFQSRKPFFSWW
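PI4K2A activity was measured by ADP-Glo luminescence: enzyme (4 ug/mL stock) and phosphatidylinositol (1.2 mM stock) in Tris pH 7.5/MgCl2/EGTA/Triton X-100 buffer were reacted with ATP (300 microM stock) for one hour at ambient temperature.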
HTT aggregate – qHTS Multiplex Assay to Identify Dual Action Probes in a Cell Model of Huntington: Aggregate Formation (GFP); AID 1688, 2009; PC12 HttQ103-GFP aggregates, Acumen cytometry, 40 h; 220,000 tested, 1.1% active; Potency, µM (series often up to 46.1 µM), hits mostly inhibitors; note: nearly all actives have a fitted effect of over 60% in size
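Using laser scanning cytometry, GFP-positive aggregates were counted after lysis of PC12 cells induced with 100 nM tebufenozide to express HTT exon 1 Q103–GFP. Compounds were tested in titration.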
GALK inh – qHTS Assay for Inhibitors of Human Galactokinase (GALK); Purified GALK, Kinase-Glo residual ATP luminescence; Potency, µM (top dose mostly 57.5 µM), usual class: inhibitors; 270,000 tested, 0.007% active
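Compounds were pin-transferred into ATP buffer (35 uM final), then GALK plus galactose (5 nM, 100 uM final) was added. After 1 h at room temperature, Kinase-Glo Plus was added and luminescence read after 10 min.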
HTT cytoprotect – qHTS Multiplex Assay to Identify Dual Action Probes in a Cell Model of Huntington: Cytoprotection (ATP) | PC12 HTT-Q103 induced, cytoprotection, ATP luminescence, 40 h | Potency, µM (highest dose often 56.4 µM), usual class: activators | 230,000 tested, 0.14% active; note: nearly all actives have a fitted effect of over 45% in size
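Compounds were screened for protection of PC12 cells against cell death after tebufenozide induction (100 nM final) of mutant Huntingtin exon 1 (Q103) fused to GFP.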
Large screens that a line does not name were inactive. The entries come from a sample that favours hits as a whole. Unless noted, calls come from the whole dose curve; as a rule, active = well fitted curve in the direction sought with a large enough effect; inconclusive = small, poorly fitted or top-dose-only effect, or another doubt; inactive = no such curve, though single readings can be large; an effect the other way counts as inactive or inconclusive.

CC(=O)OC[C@@H]1O[C@@H](O/N=C2/C[C@@H](O)[C@@H](O)[C@@H]3[C@@H]4C(=O)N(c5cccc(Oc6ccccc6)c5)C(=O)[C@H]4CC[C@H]23)[C@H](OC(C)=O)[C@H](OC(C)=O)[C@@H]1OC(C)=O	none (no result: PI4K2A block, HTT aggregate, GALK inh)
O=[N+]([O-])c1ccc(/C=N/n2cnc3ccccc32)s1	HTT aggregate 15.8µM (no result: HTT cytoprotect)
Cc1cc(N2CCOCC2)c2c(N)cc(C)c(C)c2n1	none
C[N+]1=C(/C=C/Nc2ccccc2Cl)C(C)(C)c2ccccc21	HTT aggregate 13µM
COc1ccccc1CN1C[C@@H]2C[C@@H](c3ccc(C)cc3)N3CCC[C@@]23C1=O	none
COc1ccc(CSc2nnc(SCc3ccccc3)s2)cc1	none (no result: HTT aggregate, GALK inh, HTT cytoprotect)
COc1ccc(-n2cnc3cc([N+](=O)[O-])ccc32)cc1	none (no result: HTT aggregate, HTT cytoprotect)
COC(=O)C1CN(CC(C)C)CCS(=O)(=O)N1Cc1ccc(Cl)cc1 (stereo unspecified)	none (no result: HTT aggregate, GALK inh, HTT cytoprotect)
O=C(NCCOc1ccccc1)O[C@@H]1C(=O)c2cc(Br)ccc2O[C@H]1c1ccc2c(c1)OCO2	none (no result: PI4K2A block, HTT aggregate, GALK inh)
Cc1ccc(/C=N\NC(=O)CN2CCN(S(=O)(=O)c3ccc(Br)cc3)CC2)s1	none (no result: HTT aggregate, GALK inh, HTT cytoprotect)
COc1cccc(/C=N/NC(=O)C(C)n2nc(C)c([N+](=O)[O-])c2C)c1O (stereo unspecified)	HTT aggregate 16µM
Cc1ccc(C(=O)Nc2ccc(Cc3ccncc3)cc2)cc1[N+](=O)[O-]	HTT aggregate 12.6µM
O=C(COc1nnnc2ccccc12)N1CCCc2ccccc21	HTT aggregate 4.5µM
O=C(NCc1ccco1)c1sc(=S)n2c1[nH]c(=O)c1ccccc12	none
Cc1ccc(C(=O)Nc2cc(C(C)C)c(O)c(C(C)C)c2)cc1	HTT aggregate 10µM (no result: HTT cytoprotect)
COC(=O)c1cc(C(C)c2ccccc2O)n2ccccc12 (stereo unspecified)	none (no result: HTT aggregate, GALK inh, HTT cytoprotect)
O=C(COc1ccc([N+](=O)[O-])cc1)Nc1ccc(C(=O)NCc2cccnc2)cc1	HTT aggregate 3.55µM
O=C(CNC(c1ccccc1)c1ccccc1)Nc1c(F)cccc1F	HTT cytoprotect 1.3µM
CC1CCCCC1N(C(=O)c1cc(C2CC2)on1)C1CCCCCC1 (stereo unspecified)	none (no result: HTT aggregate, GALK inh, HTT cytoprotect)
CCOc1cc(CNc2ccccc2)cc(Br)c1OCC(=O)NC(C)(C)C	HTT aggregate 35.5µM
COc1ccc(C2Oc3ccccc3C3=C2C(c2cccs2)n2ncnc2N3)cc1 (stereo unspecified)	none
Brc1ccc(C2C3=C(Nc4ncnn42)c2ccccc2OC3c2ccncc2)cc1 (stereo unspecified)	HTT aggregate 10µM
O=C(NC1CCCC1)c1sc(=S)n2c1[nH]c(=O)c1ccccc12	HTT aggregate 8.91µM
Cc1cc2ncn(/N=C/c3ccc([N+](=O)[O-])s3)c2cc1C	none
Clc1cccc(Nc2ncnc3ccc(Br)cc23)c1	HTT aggregate 11µM
CCN(CC)S(=O)(=O)c1ccc(Oc2cccc(C(C)=O)c2)nc1	HTT aggregate 5.62µM
Cn1c(=O)c2cc(S(=O)(=O)Nc3cc(C(=O)O)cc(C(=O)O)c3)ccc2n(C)c1=O	none
CC(=O)N(Cc1ccc(F)cc1)C1=C(NCc2ccccc2)C(=O)c2ccccc2C1=O	HTT aggregate 8.9µM
COc1ccc(NC(=O)c2cc([N+](=O)[O-])ccc2O)cc1	PI4K2A block -62.6
c1ccc(CCc2nn3c(Cn4cnc5ccccc54)nnc3s2)cc1	none
Cc1c(C(=O)Nc2ccc3c(c2)OCCO3)sc2nc(-c3ccccc3)cn12	HTT aggregate 15.8µM
COCc1cc([C@@H]2C[C@H]3CN(c4ccccc4)C(=O)[C@]34CCCN24)ccc1OC	HTT aggregate 32µM
O=C(NCc1ccc(Cl)cc1)O[C@H]1CC[C@@]23CCCN2C(=O)CCC[C@H]3C1	none (no result: HTT aggregate, GALK inh, HTT cytoprotect)
COc1cc(C2c3c([nH]c(=O)[nH]c3=O)Nc3ccc4ccccc4c32)cc(OC)c1OC (stereo unspecified)	PI4K2A block -60.1
CCCCN1CCN(C(=O)Cn2c(=O)c3ccccc3n(CC)c2=O)CC1	none (no result: HTT aggregate, GALK inh, HTT cytoprotect)
COc1cccc(/C=N/NC(=O)Cn2nc(C)c([N+](=O)[O-])c2C)c1O	HTT aggregate 2.8µM
O=C(NCc1ccc(F)cc1)C(c1ccccc1)c1ccccc1	none (no result: HTT aggregate, HTT cytoprotect)
O=C(N/N=C/c1cc([N+](=O)[O-])ccc1O)C1CCCCC1	HTT aggregate 10µM
CCOC(=O)C1CCN(C(c2cccnc2)c2c(NC(=O)c3ccco3)sc(C)c2C)CC1 (stereo unspecified)	HTT aggregate 7.94µM
COc1ccc(-n2cc(C(=O)c3cc(Cl)ccc3O)cc(C#N)c2=O)cc1	none
COc1cccc(N2C(C(C)=O)=NN(c3ccccc3)C2c2ccc(N3CCOCC3)cc2)c1 (stereo unspecified)	HTT aggregate 11.2µM (no result: HTT cytoprotect)
C[C@@H]1C[C@@]2(C)Oc3ccccc3[C@H]3OC[C@]1(COC(=O)Nc1ccccc1)[C@@H](C)[C@@H]32	none (no result: PI4K2A block, HTT aggregate, GALK inh)
COC(=O)CSC(C)C(=O)Nc1nnc(C(C)C)s1 (stereo unspecified)	HTT cytoprotect 3.2µM
C=CCN1C(=O)[C@@H](CC(=O)NCCCN2CCCC2=O)[C@]2(C(=O)OCC)CCCCC/C=C/12	none (no result: HTT aggregate, GALK inh, HTT cytoprotect)
COc1ccc(S[C@]2(C(=O)N(C)C)CC(=O)N(c3ccccc3)[C@@H]2c2ccc(OC)cc2)cc1	none (no result: HTT aggregate, GALK inh, HTT cytoprotect)
